One assay has as its system MCC-13. Briefly: qHTS assay to identify novel small-molecules to repurpose for Merkel cell carcinoma treatment (AID 1296009). Also: nearly all actives have a fitted effect of over 60% in size. The note with it: MCC and control cell lines, CellTiter-Glo viability, 72 h; series mostly up to 46 µM. Summed up:
(§1)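 qHTS format: cells treated with library compounds in DMSO across 8 (NPC) or 11 (MIPE) concentrations. Readout after 72 hr at 37 degree celsius was CellTiter-Glo luminescence.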

The test system of the next assay is MCC-26. Described as above. The note with it: MCC and control cell lines, CellTiter-Glo viability, 72 h; series mostly up to 46 µM. Put shortly:
as §1

A further assay has as its system MKL-1. The assay is described as above. The conditions noted are these: MCC and control cell lines, CellTiter-Glo viability, 72 h; series mostly up to 46 µM. Put shortly: as §1
On the technique in general: In ATP-based viability assays light output follows the ATP content of the culture.

The next assay deals with MKL-2. Described as above. The conditions noted are these: MCC and control cell lines, CellTiter-Glo viability, 72 h; series mostly up to 46 µM. Put shortly: as §1
The next assay concerns NIH3T3. The assay is described as above. The note with it: MCC and control cell lines, CellTiter-Glo viability, 72 h; at 44.8 µM (top of the series) unless noted. Put shortly:
as §1

Another assay has as its system UISO. The assay is described as above. The conditions noted are these: MCC and control cell lines, CellTiter-Glo viability, 72 h; series mostly up to 46 µM. Put shortly:
as §1

The subject of the next assay is WaGa. Described as above. The note with it: MCC and control cell lines, CellTiter-Glo viability, 72 h; series mostly up to 46 µM. Put shortly:
as §1

The next assay deals with C33A. Briefly: Primary qHTS to identify gynecologic anti-cancer compounds using libraries of approved drugs and bioactive compounds (AID 1345084). Also: nearly all actives have a fitted effect of over 55% in size. The conditions noted are these: Gynecologic cancer cell panel viability, ATPlite luminescence, 48 h; series mostly up to 57.5 µM. Summed up:
(§2)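 ATP-based viability (ATPlite), 1,000 cells/well, 16 h pre-incubation, 48 h compound at 37 C, 5% CO2, 15 min RT before read.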

The test system of a further assay is CAOV3. Described as above. The conditions noted are these: Gynecologic cancer cell panel viability, ATPlite luminescence, 48 h; series mostly up to 57.5 µM. Summed up:
as §2

Another assay concerns CASKI. The assay is described as above. The note with it: Gynecologic cancer cell panel viability, ATPlite luminescence, 48 h; series mostly up to 57.5 µM. Put shortly: as §2
For another assay, the system named is Es-2. The description is as above. The note with it: Gynecologic cancer cell panel viability, ATPlite luminescence, 48 h; series mostly up to 57.5 µM. Put shortly:
as §2

The next assay has as its system HeLa. The description is as above. The conditions noted are these: Gynecologic cancer cell panel viability, ATPlite luminescence, 48 h; series mostly up to 57.5 µM. Put shortly: as §2
In a further assay the test system is Hek293T. Described as above. The note with it: Gynecologic cancer cell panel viability, ATPlite luminescence, 48 h, control line for the selectivity index; series mostly up to 57.5 µM. Put shortly:
as §2

The next assay has as its system JEG-3. The assay is described as above. The note with it: Gynecologic cancer cell panel viability, ATPlite luminescence, 48 h; series mostly up to 57.5 µM. Summed up: as §2
The test system of a further assay is OV90. The description is as above. The conditions noted are these: Gynecologic cancer cell panel viability, ATPlite luminescence, 48 h; series mostly up to 57.5 µM. Put shortly: as §2
For the next assay, the system named is PA-1. The assay is described as above. The conditions noted are these: Gynecologic cancer cell panel viability, ATPlite luminescence, 48 h; series mostly up to 57.5 µM. Summed up: as §2
The test system of the next assay is SKOV3. The assay is described as above. The note with it: Gynecologic cancer cell panel viability, ATPlite luminescence, 48 h; series mostly up to 57.5 µM. Summed up: as §2
Another assay has as its system Tov-21-G. The assay is described as above. The conditions noted are these: Gynecologic cancer cell panel viability, ATPlite luminescence, 48 h; series mostly up to 57.5 µM. Put shortly:
as §2

The next assay deals with Tov112D. The assay is described as above. The note with it: Gynecologic cancer cell panel viability, ATPlite luminescence, 48 h; series mostly up to 57.5 µM. Summed up:
as §2

A short description of assay [1]: Drug repurposing screens with cells derived from glioblastoma tumor samples (AID 1345199). Also: nearly all actives have a fitted effect of over 40% in size. Also: potency is read from the fitted curve at half-maximal effect. The note with it: GBM patient neurospheres viability, ATP luminescence, 48 h. Put shortly:
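Four patient lines of CD133+ GBM neurospheres were screened at several concentrations; hits were retested in those lines plus three slower-growing GBM lines, using 48-hour treatment and ATP-based viability.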

Setting [2] is: at 45.9 µM (top of the series), tumour line B.
The mark [3] stands for this setting: at 45.9 µM (top of the series), tumour line D.
The mark [4] stands for this setting: at 46.1 µM (top of the series), tumour line C.

Results filed as inconclusive are left out. A number with no mark means an inactive call. Activity calls are given as the source filed them. Calls follow the shape of the dose curve; as a rule, active = well fitted curve in the direction sought with a large enough effect; inconclusive = small, poorly fitted or top-dose-only effect, or another doubt; inactive = no such curve, though single readings can be large; an effect the other way counts as inactive or inconclusive.
% is scaled to controls: 0 for no effect and ±100 for the full control effect.

In the case of `c1ccc(CN(CC2=NCCN2)c2ccccc2)cc1`, the Potency entry in the assay on MCC-13, with MCC-26, with MKL-1, in the assay with MKL-2, in the assay on UISO and in the assay on WaGa was “inactive” throughout. The Potency entry with C33A, in the assay on CAOV3, in the assay on CASKI, with Es-2, in the assay on HeLa and in the assay on Hek293T was “inactive” in each case. For the same molecule, the Potency entry in the assay on JEG-3, with OV90, in the assay on PA-1, with SKOV3, in the assay on Tov-21-G and in the assay on Tov112D was “inactive” throughout. For the same molecule, in the assay with NIH3T3, the call was inactive. Further, the activity, negative = cell killing in assay [1] (setting [2]) is -15.8%; in assay [1] (setting [3]), -19.1%; in [1] (setting [4]), -20.7%.
`CN1CCC[C@@H]1Cc1c[nH]c2ccc(CCS(=O)(=O)c3ccccc3)cc12`: the Potency entry with MCC-13, in the assay with MCC-26, in the assay on MKL-1, with MKL-2, in the assay with UISO and in the assay on WaGa was “inactive” throughout. Also, the Potency result with C33A, in the assay on CAOV3, with CASKI, in the assay on Es-2, in the assay on HeLa and in the assay with Hek293T was “inactive” in each case. For the same molecule, the Potency result in the assay on JEG-3, in the assay on OV90, with PA-1, with SKOV3, in the assay on Tov-21-G and in the assay on Tov112D was “inactive” in each case. The call in the assay on NIH3T3 was inactive. Besides, the activity, negative = cell killing in assay [1] (setting [2]) was -21.2%. Besides, the Potency in [1] (tumour line A) is 14.1 µM (active).
For the molecule `CCN(CC)CCNC(C(=O)OCCC(C)C)c1ccccc1` (stereo unspecified), the Potency entry in the assay with MCC-13, in the assay on MCC-26, with MKL-1, with MKL-2, in the assay on UISO and with WaGa was “inactive” throughout. Besides, the Potency result with C33A, with CAOV3, in the assay with CASKI, in the assay on Es-2, with HeLa and with Hek293T was “inactive” each time. The Potency result with JEG-3, with OV90, in the assay on PA-1, in the assay with SKOV3, in the assay on Tov-21-G and in the assay on Tov112D was “inactive” in each case. In the assay with NIH3T3, the molecule was classed as inactive. The activity, negative = cell killing in [1] (setting [2]) was -12.5%; in assay [1] (setting [4]), 6.2%. Besides, the Potency in assay [1] (tumour line A) was 25.1 µM (active).
As for `CN(C)CC[C@@H](c1ccc(Cl)cc1)c1ccccn1`, the Potency entry in the assay with MCC-13, in the assay with MCC-26, with MKL-1, in the assay on MKL-2, in the assay with UISO and in the assay with WaGa was “inactive” each time. Moreover, the Potency result with C33A, in the assay on CAOV3, in the assay with CASKI, with Es-2, in the assay on HeLa and in the assay with Hek293T was “inactive” each time. In addition, the Potency result in the assay with JEG-3, in the assay on OV90, in the assay on PA-1, with SKOV3, in the assay on Tov-21-G and in the assay with Tov112D was “inactive” throughout. In the assay on NIH3T3, the molecule was classed as inactive. Also, the activity, negative = cell killing is -9.08% in assay [1] (setting [2]), -26.8% in assay [1] (setting [3]) and -11.4% in assay [1] (setting [4]). In addition, the Potency in assay [1] (tumour line A) is 14.1 µM (active).
As to `N[C@@H](CSCCCO)C(=O)O`, the Potency entry in the assay on MCC-13, with MCC-26, in the assay on MKL-1, in the assay with MKL-2, in the assay with UISO and with WaGa was “inactive” each time. Further, the Potency result in the assay on C33A, with CAOV3, in the assay on CASKI, in the assay with Es-2, with HeLa and in the assay with Hek293T was “inactive” each time. Further, the Potency entry in the assay on JEG-3, with OV90, in the assay on PA-1, in the assay with SKOV3, in the assay on Tov-21-G and in the assay with Tov112D was “inactive” throughout. In the assay on NIH3T3, the outcome is “inactive [at 17.4 µM]”. In addition, the activity, negative = cell killing in assay [1] (setting [2]) is 0.365%; in assay [1] (setting [3]), -10%; in [1] (at 46 µM (top of the series), tumour line A) it was -27%; in assay [1] (setting [4]), -8.48%.
